Here are results for 19 compounds from PubChem BioAssay (NCI).

Test [1] in a line: NCI Yeast Anticancer Drug Screen. Data for the rad50 strain (AID 155).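 Note: 0% = growth of vehicle-only cultures of the same strain.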 To be noted: S. cerevisiae rad50 strain growth inhibition; at 50.0 µM; active compounds read high. The method in brief: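 DNA repair mutant yeast, compound exposure, growth read-out; inhibition is taken relative to vehicle.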
Test [2] is described as follows: NCI Yeast Anticancer Drug Screen. Data for the mec2-1 strain (AID 157). To be noted: S. cerevisiae mec2-1 strain, at 50.0 µM, active compounds read high. The method in brief:
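Mutant yeast (mec2-1) grown with compound; growth inhibition relative to vehicle control reported.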

The nature of test [3]: NCI Yeast Anticancer Drug Screen. Data for the sgs1 mgt1 strain (AID 161).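 Note: 0% = growth of cultures given vehicle only.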 The conditions noted are these: S. cerevisiae sgs1 mgt1 strain, at 50.0 µM, active compounds read high. In a few lines:
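Compounds are added to genetically altered yeast, and growth is compared with cultures given vehicle alone to give percent inhibition.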

A short description of test [4]: NCI Yeast Anticancer Drug Screen. Data for the cln2 rad14 strain (AID 165).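 Note: 0% = growth equal to vehicle treated cultures.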 The conditions noted are these: S. cerevisiae cln2 rad14 strain, at 50.0 µM, active compounds read high. In a few lines:
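Readout is yeast growth inhibition versus vehicle-treated controls, using a strain with cln2 and rad14 alterations exposed to compound.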

Test [5] is described as follows: NCI Yeast Anticancer Drug Screen. Data for the bub3 strain (AID 167). To be noted: S. cerevisiae bub3 mutant strain, at 50.0 µM, active compounds read high. In a few lines:
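In this screen, a yeast mutant lacking normal mitotic checkpoint function is challenged with compound. Relative growth versus vehicle gives the inhibition value.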

Test [6] can be described thus: NCI Yeast Anticancer Drug Screen. Data for the mlh1 rad18 strain (AID 175). The conditions noted are these: S. cerevisiae mlh1 rad18 strain growth inhibition; at 50.0 µM; active compounds read high. In a few lines:
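Genetically defined yeast (DNA repair-deficient) exposed to compounds; growth inhibition determined relative to vehicle.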

Compounds without any hit were thinned out: in the full panel of roughly 79,000, 15% have a hit. Values without a mark were called inactive. The source made the active and inactive calls. Cut-off read from the data, not from the text of the source: active = growth inhibition above about 70%; inactive = the rest. Where a SMILES comes first, the peptide text is derived from it.

Regarding `COc1ccc(OC)c(NC(=O)Nc2cc(Cl)ccc2C)c1`, the growth inhibition was 4.25% in test [1]; 0.65% in test [2]; -2.3% in test [3]; -6.1% in test [4]; 19.2% in test [5]; 4.8% in test [6].

As for `CON(C)S(=O)(=O)c1ccc(Cl)cc1`, the growth inhibition in test [1] was 7.75%; in test [2] it was -9.5%; in test [3], -4.15%; in test [4], -18.9%; in test [5], -2.25%; in test [6], -6.2%.

As for `NC(=O)C(=O)c1ccccc1`, the growth inhibition is -6.65% in test [1]; -27.1% in test [2]; -2% in test [3]; -3% in test [4]; -19.6% in test [5]; -19.7% in test [6].

For the compound `CC[n+]1c(COCCOc2ccccc2)sc2cc3c(cc21)OCO3`, the growth inhibition in test [1] was -23.4%; in test [2], -11.4%; in test [3], -0.35%; in test [4], 12%; in test [5], 2.55%; in test [6] it was -18.1%.

In the case of `CC(=O)NCCc1ccc(OC(C)=O)c(OC(C)=O)c1`, the growth inhibition in test [1] is 0.15%; in test [2], -10.6%; in test [3], 26.2%; in test [4], 6.45%; in test [5] it was 23.4%; in test [6], 16.1%.

As for `COc1ccc(Nc2nc3c(N)cc(C(F)(F)F)cc3nc2-c2ccccc2)cc1OC`, the growth inhibition in test [1] is 0.5%; in test [2], 0.95%; in test [3], -22.6%; in test [4] it was -6.8%; in test [5], -18.6%; in test [6] it was -7.1%.

Turning to `CC(C)c1cc(C(C)C)c(B(c2ccccc2)c2ccccc2)c(C(C)C)c1B(c1ccccc1)c1ccccc1`, the growth inhibition in test [1] is -13.7%; in test [2], 4.8%; in test [3] it was 18.4%; in test [4], 6.3%; in test [5], 6.35%; in test [6], 13.9%.

Regarding `O=C(Nc1ccccc1)c1ccccc1Cl`, the growth inhibition was 24.5% in test [1]; -0.15% in test [2]; 0.35% in test [3]; 2.8% in test [4]; -3.05% in test [5]; 12.3% in test [6].

With `CCC(C)C(N)C(=O)NC(Cc1ccc(O)cc1)C(=O)O` (stereo not drawn) (H-Ile-Tyr-OH; configuration not given here), the growth inhibition in test [1] was 16.4%; in test [2] it was -2.35%; in test [3], -0.8%; in test [4], 15.8%; in test [5], -10.2%; in test [6], 21.2%.

As to `O=C(COc1cccc(Cl)c1)Nc1ccc(Cl)cc1`, the growth inhibition was -0.5% in test [1]; -26.7% in test [2]; -18.9% in test [3]; -13.8% in test [4]; 17.4% in test [5]; 4.3% in test [6].

Consider `COC(=O)C1CC(=O)N(CCCl)C1` (centres undefined), for which the growth inhibition is -5.65% in test [1]; 5.6% in test [2]; -23.9% in test [3]; -18.1% in test [4]; 11.7% in test [5]; -10.8% in test [6].

For the compound `CC1=N/C(=C\c2ccc([N+](=O)[O-])cc2)C(=O)O1`, the growth inhibition in test [1] was 19.9%; in test [2] it was 9.05%; in test [3] it was 2.45%; in test [4], 4.6%; in test [5] it was 13.2%; in test [6], 42.8%.

For `CCOC(=O)c1ccc(CSc2ccc(OC)cc2)cc1`, the growth inhibition is 86.9% (active) in test [1]; 75.7% (active) in test [2]; 86.4% (active) in test [3]; 76.5% (active) in test [4]; 80.5% (active) in test [5]; 78.6% (active) in test [6].

`CC1(c2ccccc2)N=C(C(N)=O)c2[nH]cnc2N1` (centres undefined): the growth inhibition is -11.8% in test [1]; -41.1% in test [2]; -29.1% in test [3]; 1.85% in test [4]; 8.7% in test [5]; -11.8% in test [6].

With `CN(CCc1ccccn1)c1ccc2c(c1)C(=O)c1ccccc1-2`, the growth inhibition in test [1] is 46.9%; in test [2], 13.4%; in test [3], -1.8%; in test [4] it was -13.1%; in test [5] it was -2.7%; in test [6], 9.85%.

As to `S=C(N1CCN(c2ccc(Cl)c(Cl)c2)CC1)N1CCN(c2ccc(Cl)c(Cl)c2)CC1`, the growth inhibition in test [1] was 7.8%; in test [2] it was 22.2%; in test [3], 27.9%; in test [4], 12%; in test [5], 5.55%; in test [6] it was 20.2%.

As for `CC1(c2ccc(Cl)cc2)NC(=O)N(CC(N)=O)C1=O` (centres undefined), the growth inhibition in test [1] is 3.6%; in test [2], -0.1%; in test [3] it was -10.8%; in test [4], -11%; in test [5], -7.8%; in test [6], 8.6%.

Regarding `O=C(O)O.O=C(O)O.O=C(O)O.[Co]`, the growth inhibition in test [1] was -9.35%; in test [2], 38.3%; in test [3], -2.75%; in test [4], -11.6%; in test [5], 8.65%; in test [6], -5.05%.

Take `O=[N+]([O-])c1ccc(N(CCO)CCO)nc1`: the growth inhibition in test [1] is -15.7%; in test [2] it was -76.6%; in test [3], 5.15%; in test [4], 19.5%; in test [5], -19.3%; in test [6], -17.8%.
